Source: PubChem BioAssay (National Center for Advancing Translational Sciences (NCATS))
HT1080 IDH1KD tx = qHTS for induction of synthetic lethality in tumor cells producing 2HG: qHTS for the HT-1080-IDH1KD cell line | HT-1080 IDH1 knockdown viability, ATP luminescence, 48 h | Potency, µM (series often up to 46.1 µM), actives largely listed as cytotoxic | hit rate 2% among 360,000 | AID 686971, 2013
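CellTiter-Glo luminescence after 48 h compound exposure at 37 degrees C of IDH1-knockdown HT-1080 cells in 5% FBS RPMI. %Activity scaled between DMSO wells and cell-free media wells, with curves fitted and assigned curve classes.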
TGFb inhibitor = qHTS for Inhibitors of TGF-b. HepG2 CAGA-GFP TGF-b/SMAD3 reporter, GFP fluorescence, 18 h; TGF-beta stimulated, 500 pg/mL final. Potency, µM (titrated, usually from 46.1 µM), usual class: inhibitors. hit rate 1.2% among 410,000. AID 588855, 2011; further: nearly all actives have a fitted effect of over 65% in size
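Using HEPG2 CAGA-GFP reporter cells at 1000 cells/well, we pinned test compounds, stimulated with recombinant TGF-beta (500 pg/mL final) and measured total well GFP after 18 h.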
HT1080-NT tox = qHTS for induction of synthetic lethality in tumor cells producing 2HG: qHTS for the HT-1080-NT fibrosarcoma cell line; Potency, µM (top dose mostly 46.1 µM), usual class: cytotoxic; hit rate 1.6% among 360,000; HT-1080-NT fibrosarcoma viability, CellTiter-Glo ATP luminescence, 48 h;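 further: NT is the 2HG producing partner of a matched IDH1 knockdown line; nearly all actives have a fitted effect of over 55% in size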
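750 cells/well, RPMI + 5% FBS; 2 h settle, compound pin-transfer, 48 h at 37 degrees C. CellTiter-Glo 10 min RT, luminescence. Normalized to DMSO and media-only wells.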
HepG2 viability = qHTS for Inhibitors of TGF-b: Cytotox Counterscreen; HepG2 CAGA-GFP viability, ATP luminescence, 18 h; Potency, µM (highest dose often 46.1 µM), hits mostly cytotoxic; hit rate 0.76% among 410,000; AID 588856, 2011
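HepG2 CAGA-GFP cells (1000/well, DMEM with 1% FBS) received compound, then TGF-beta at 500 pg/mL final, and were incubated 18 hours at 37 degrees C. Viability was read by CellTiter-Glo luminescence. Media-only wells were set as complete cell-killing and DMSO as no toxicity.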
ATXN2 expr inh = Primary qHTS for Inhibitors of ATXN expression | HEK-293 ATXN2-luciferase reporter, luminescence, 24 h | hit rate 0.72% among 360,000 | Potency, µM (series often up to 57 µM), hits mostly inhibitors | AID 1745845, 2022; further: nearly all actives have a fitted effect of over 55% in size
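ATXN2-luciferase reporter cells (luciferase flanked by upstream and downstream ATXN2 gene portions) were treated 24 h at 37 °C with compounds at up to 57 uM. SteadyGlo luminescence gave expression; GF-AFC fluorescence gave viability.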
S2 tox = Viability Counterscreen for Primary qHTS for Inhibitors of ATXN expression; S2 cells (HEK-293 line with an ATXN2-luciferase reporter) viability, CellTiter-Fluor protease fluorescence, 24 h; Potency, µM (top dose mostly 56.7 µM), most hits filed as cytotoxic; hit rate 0.49% among 400,000; AID 651635, 2014; further: nearly all actives have a fitted effect of over 40% in size
Hits are given with their value; [ ] = dose if it differs, or a comment. Most compounds without a hit are left out; they make up all but 3.8% or so of the library. The call rests on the fitted dose curve; in most records, active means well fitted curve in the direction sought with a large enough effect; inconclusive means small, poorly fitted or top-dose-only effect, or another doubt; inactive means no such curve, though single readings can be large; an effect the other way counts as inactive or inconclusive.

Results for C#CCOCCOCCOCCNc1nc(N2CCN(C(=O)CCCCCCCCCCNC(=O)Cn3cc(C[C@@H](C)O)nn3)CC2)nc(N2CCN(C(=O)CCCCCCCCCCNC(=O)[C@H](CCCCN)n3cc(C[C@@H](C)CC)nn3)CC2)n1 ?
HT1080 IDH1KD tx: 21µM; TGFb inhibitor: inconclusive; HT1080-NT tox: inconclusive; HepG2 viability: 13µM; ATXN2 expr inh: 25µM; S2 tox: 20µM

Results for O=C(COC(=O)c1ccccc1C(=O)c1ccc(Cl)c([N+](=O)[O-])c1)NC1CCCCCC1 ?
HT1080 IDH1KD tx: 3.2µM; TGFb inhibitor: inconclusive; HT1080-NT tox: 8.9µM; HepG2 viability: inactive; ATXN2 expr inh: inconclusive

What do the screens show for `COc1ccccc1C(=O)Nc1ccc2c(c1)CN(C(=O)CSC)CC2`?
HT1080 IDH1KD tx: 10.3µM; TGFb inhibitor: inactive; HT1080-NT tox: 13µM; HepG2 viability: inactive; ATXN2 expr inh: inactive; S2 tox: inactive

Results for CCOC(=O)c1ccc(Nc2ncnc3c2cnn3C)cc1 ?
HT1080 IDH1KD tx: inactive[9.24 µM]; TGFb inhibitor: inactive; HT1080-NT tox: inactive; HepG2 viability: inactive; ATXN2 expr inh: inactive; S2 tox: inactive

What do the screens show for `C=C1C[C@@]23C[C@]1(O)CC[C@@H]2[C@]12C=C[C@@H](O)[C@](C)(C(=O)O1)[C@H]2[C@H]3C(=O)O`?
S2 tox: inactive

How did CC(=O)c1ccc(-c2cc(F)cc3c2OC(CNC(=O)Cc2cn4ccsc4n2)C3)s1 (stereo not given) do in these assays?
S2 tox: inactive

How did CN(C)c1ccc(/C=C/c2ccnc3c(N)cccc23)cc1 do in these assays?
TGFb inhibitor: inactive; HepG2 viability: inactive

Results for CCCCC[C@@H](C)N1C[C@H](COCc2ccccc2)Oc2cc(N3CC[C@@H](N(C)C)C3)ccc2S1(=O)=O ?
HT1080 IDH1KD tx: 10µM; HT1080-NT tox: 12µM; ATXN2 expr inh: inconclusive; S2 tox: 25µM

What do the screens show for `Cc1oc2c(c1C(=O)c1ccc(Cl)cc1)C(=O)C(=O)c1ccccc1-2`?
HT1080 IDH1KD tx: inactive; TGFb inhibitor: inactive; HT1080-NT tox: inactive; HepG2 viability: inactive; ATXN2 expr inh: 5.62µM; S2 tox: 7.08µM

What do the screens show for `COc1cc(-c2ccc(C)cc2)cc2c1OCCN(C(=O)CCn1ccc(C)n1)C2`?
S2 tox: inactive

What do the screens show for `Cc1ccc(NC(=O)CN2C(=O)CC(c3ccc(C)c(C)c3)=Nc3ccccc32)cc1`?
TGFb inhibitor: inactive; HepG2 viability: inactive; ATXN2 expr inh: inactive; S2 tox: inactive

Results for CC1(C)N=C(N)NC(Nc2ccccc2)=N1 ?
HT1080 IDH1KD tx: inconclusive; TGFb inhibitor: inactive; HT1080-NT tox: 8.2µM; HepG2 viability: inactive; ATXN2 expr inh: inactive; S2 tox: inactive

Results for Cc1ccccc1NC(=O)Nc1nc(C(N)Cc2ccccc2)cs1 (stereo not given) ?
HT1080 IDH1KD tx: inconclusive; TGFb inhibitor: inconclusive; HT1080-NT tox: 23µM; HepG2 viability: inactive; ATXN2 expr inh: inconclusive; S2 tox: inconclusive

What do the screens show for `CC(NC(CCc1ccccc1)C(=O)O)C(=O)N1C(=O)N(C)CC1C(=O)O` (stereo not given)?
ATXN2 expr inh: inactive; S2 tox: inactive

Results for CC(C)(C)c1ccc(OCCNCc2ccccc2)cc1 ?
HT1080 IDH1KD tx: 16µM; TGFb inhibitor: inactive; HT1080-NT tox: inconclusive; HepG2 viability: inactive; ATXN2 expr inh: inactive; S2 tox: inactive

How did NNC(=O)c1cc(-c2cccs2)nc2ccccc12 do in these assays?
HT1080 IDH1KD tx: inconclusive; TGFb inhibitor: inactive; HT1080-NT tox: inactive; HepG2 viability: inactive; S2 tox: inactive

Results for Cc1cc(O)cc2c1C1CCC3(C)C(O)CCC3C1C=C2 (stereo not given) ?
HT1080 IDH1KD tx: 18.4µM; TGFb inhibitor: inactive; HT1080-NT tox: inconclusive; HepG2 viability: inactive; ATXN2 expr inh: inactive; S2 tox: inactive

How did CCOC(=O)C1=C(C)N=C2SC=C(C)N2C1c1ccc(OC)cc1 (stereo not given) do in these assays?
HT1080 IDH1KD tx: 20.6µM; TGFb inhibitor: inactive; HT1080-NT tox: 16.4µM; HepG2 viability: inactive; ATXN2 expr inh: inactive; S2 tox: inactive

What do the screens show for `CN1CCN(C(=O)/C=C/c2ccc([N+](=O)[O-])o2)CC1`?
HT1080 IDH1KD tx: 21µM; TGFb inhibitor: 11µM; HT1080-NT tox: inconclusive; HepG2 viability: inactive

Results for COC(=O)c1ccc(CN2CCC3(CCC(CNC(=O)c4ccccc4)O3)CC2)cc1 (stereo not given) ?
S2 tox: inactive

Results for COc1ccc(-c2nc(SCC(=O)Nc3ccc4c(c3)OCCO4)c(-c3ccc(C)cc3)[nH]2)cc1OC ?
TGFb inhibitor: inactive; HepG2 viability: inactive; ATXN2 expr inh: inactive; S2 tox: inconclusive

What do the screens show for `O=C(NCC1CCCCC1)C1(CC2CC(c3cccc(Br)c3)=NO2)CCNCC1` (stereo not given)?
HT1080 IDH1KD tx: inactive; TGFb inhibitor: inconclusive; HT1080-NT tox: inactive; HepG2 viability: 16µM; ATXN2 expr inh: inconclusive

How did Cc1ccc(OCC(=O)Oc2c(C)cccc2C)cc1 do in these assays?
HT1080 IDH1KD tx: inactive; TGFb inhibitor: inactive; HT1080-NT tox: inactive; HepG2 viability: inactive; ATXN2 expr inh: inactive; S2 tox: inactive

How did Cc1nnc(NCc2n[nH]c(=O)c3ccccc23)c2ccccc12 do in these assays?
HT1080 IDH1KD tx: 11µM; TGFb inhibitor: inconclusive; HT1080-NT tox: 16µM; HepG2 viability: inactive; ATXN2 expr inh: inconclusive; S2 tox: inconclusive

What do the screens show for `COc1cc(C)c(C2NC(=O)c3ccccc3N2)cc1C` (stereo not given)?
HT1080 IDH1KD tx: inconclusive; TGFb inhibitor: inconclusive; HT1080-NT tox: 5.8µM; HepG2 viability: inactive; ATXN2 expr inh: inactive; S2 tox: inconclusive

Results for COC(=O)CSc1nnc(COc2cccc3ccccc23)o1 ?
HT1080 IDH1KD tx: inactive; TGFb inhibitor: inactive; HT1080-NT tox: inactive; HepG2 viability: inactive; ATXN2 expr inh: inactive; S2 tox: inactive

Results for O=C(Nc1cccc(NC(=O)c2cccnc2)c1)c1ccccc1 ?
HT1080 IDH1KD tx: inactive; TGFb inhibitor: inactive; HT1080-NT tox: inactive; HepG2 viability: inactive; ATXN2 expr inh: inactive; S2 tox: inactive

How did COc1ccc(C(=O)N/C(=C/c2cccs2)c2nc3ccccc3[nH]2)cc1OC do in these assays?
HT1080 IDH1KD tx: inactive; TGFb inhibitor: inactive; HT1080-NT tox: inactive; HepG2 viability: inactive; S2 tox: inconclusive

What do the screens show for `O=C(COc1nsnc1N1CCOCC1)N/N=C/c1ccccc1O`?
HT1080 IDH1KD tx: 15µM; TGFb inhibitor: inactive; HT1080-NT tox: inconclusive; HepG2 viability: inactive; ATXN2 expr inh: inconclusive; S2 tox: inactive

What do the screens show for `O=c1[nH]nc(Sc2ncc([N+](=O)[O-])s2)n1-c1ccc2c(c1)OCCO2`?
ATXN2 expr inh: 12µM
